According to PubChem BioAssay AID624483 (NMMLSC, 2012):
In all, about 360,000 compounds went through this assay and about 11,000 (3.1%) were called active. Roughly 2% stayed inconclusive and do not appear here. For the sample, actives were picked, then their nearest neighbours and some compounds at random. A number with no mark means an inactive call. No stated cut-off is given here; in the data, active means fluorescence intensity above about 16000; inconclusive means no clear call, values can overlap the other calls; inactive means below that.

Experiment: compound fluorescence in toxin protease inhibitor counterscreen, primary screen, artefact control for toxin protease inhibitor project, biochemical, multiplex microsphere, HTS (AID 624483)
Conditions: compound autofluorescence counterscreen, microsphere flow cytometry; active compounds read high

First: O=c1[nH]cccc1-c1nc2ccccc2n1Cc1ccc(Cl)cc1
Second: COc1ccccc1Cc1c(-c2ccc(Cl)cc2)nc2c3ccccc3ccn12
The fluorescence intensity of the first is lower: 4020 for the first, 6870 for the second.

COc1ccc(NC(=O)C2Cc3c(-c4ccc(Cl)cc4)ccnc3O2)cc1 (configuration not stated) and COc1ccc(CCCNC(=O)C2Cc3c(-c4cccc(C(N)=O)c4)ccnc3O2)cc1 (configuration not stated) are the same in fluorescence intensity: 3760 for the first, 3760 for the second.

First: O=C(CC1NCCNC1=O)Nc1cc(Cl)cc(Cl)c1 (configuration not stated)
Second: CCOc1ccc(NC(=O)CC2NCCNC2=O)cc1 (configuration not stated)
The fluorescence intensity of the first is higher: 7460 for the first, 4570 for the second.

First: Cc1cccc(NC(=O)CSc2nnc(CCNC(=O)OC(C)(C)C)o2)c1C
Second: Cc1ccccc1CSc1nnc(CCCCCNC(=O)OC(C)(C)C)o1
The fluorescence intensity of the first is higher: 3990 for the first, 3660 for the second.

First: CCOC(=O)N1CCC(NC(=O)C(C)n2c3ccccc3c3cnn(C)c(=O)c32)CC1 (configuration not stated)
Second: CC(C)CN(C(=O)Cn1c(=O)cnc2ccccc21)C1CCS(=O)(=O)C1 (configuration not stated)
The fluorescence intensity of the first is lower: 3150 for the first, 7550 for the second.

First: COC(=O)c1ccc(NC(=O)c2cc3c(CO)cnc(C)c3oc2=Nc2cccc(C(N)=O)c2)cc1
Second: CC(=O)Nc1ccc(NC(=O)c2ccc3c(c2)C(=O)N(c2ccccc2C)C3=O)cc1
The fluorescence intensity of the first is lower: 2910 for the first, 3300 for the second.

First: CN(C)C(=O)CSc1n[nH]c(-c2ccco2)n1
Second: CN(C)C(CNC(=O)c1cccc(C#N)c1)c1ccco1 (configuration not stated)
The fluorescence intensity of the first is lower: 2630 for the first, 3360 for the second.

Compared with COC(=O)c1ccccc1Sc1c(/C=N/OCc2ccc(Cl)cc2)c(C(F)(F)F)nn1C, CCNC(=S)Nc1ccc2c(c1)c(=O)n(C)n2Cc1ccc(Cl)cc1 is higher in fluorescence intensity: 2910 for the first, 3690 for the second.

Going from O=C(O)CSc1c2c(nc3cc(C(=O)Nc4cccc(C(F)(F)F)c4)ccc13)CCCC2 to O=C(Nc1ccccc1)c1ccccc1NC(=O)C(F)(F)F, the fluorescence intensity rises from 5110 to 9920.

Going from N[C@@H](Cc1ccccc1)C(=O)N1CCOCC1 to O=C(c1cc(COc2ccc(F)cc2F)on1)N1CCOCC1, the fluorescence intensity rises from 3920 to 6230.

Going from O=C(CSc1ncccn1)N1CCCC1 to Cc1cnc(NC(=O)C2CCCC2)s1, the fluorescence intensity falls from 5480 to 3280.

Compared with OC(c1ccc(Cl)cc1)c1ncc(-c2ccc(Cl)cc2)[nH]1 (configuration not stated), CC(=O)/C(=N\Nc1ccc(Cl)cc1Cl)Sc1cccc2cccnc12 is higher in fluorescence intensity: 3850 for the first, 7970 for the second.

Going from COCCn1c(CN(Cc2ccccc2)Cc2ccccc2)nc2c1c(=O)n(C)c(=O)n2C to CC(C)Cn1c(CN(Cc2ccccc2)Cc2ccccc2)nc2c1c(=O)n(C)c(=O)n2C, the fluorescence intensity rises from 5270 to 5910.

Going from CC1(C)OC(=O)C2=C(C[C@@H](C3CCCCC3)O[C@@H]2c2ccc(Cl)cc2)O1 to NS(=O)(=O)c1ccc(CCNC(=O)c2ccc(Cl)c(S(=O)(=O)N3CCCCCC3)c2)cc1, the fluorescence intensity falls from 6270 to 4250.

Going from COc1cc2ccccc2cc1C(=O)Nc1ccccc1C to COc1ccccc1C(=O)Nc1ccc(Nc2ccccc2)cc1, the fluorescence intensity rises from 3900 to 4350.

Going from Cc1ccc(Nc2c(F)c(F)c(F)c(F)c2C(=O)O)c(C)c1 to Cc1cc(C)cc(NC(=O)CN2C(=O)c3ccccc3C2=O)c1, the fluorescence intensity rises from 3820 to 4110.

Going from Cc1ncc([N+](=O)[O-])n1CCOC(=O)c1ccc(Br)cc1 to Cc1cc(Br)ccc1SCC(=O)OCC(=O)NCc1ccc2c(c1)OCO2, the fluorescence intensity falls from 4830 to 2190.

First: CC1(C(=O)NCc2ccc3c(c2)OCO3)CCN1C(=O)Cc1cccc2ccccc12 (configuration not stated)
Second: CC(=O)Nc1ccccc1C(=O)OCC(=O)c1cccc2ccccc12
The fluorescence intensity of the first is lower: 2930 for the first, 4440 for the second.

First: Nc1nc2c(Br)ccc(Br)c2cc1C(=O)NCCc1ccccc1
Second: Cc1noc(C)c1C(=O)NCCc1ccc(S(N)(=O)=O)cc1
The fluorescence intensity of the first is higher: 6050 for the first, 4000 for the second.

First: NS(=O)(=O)c1ccc(CCNC(=O)COC(=O)COc2cccc(C(F)(F)F)c2)cc1
Second: Cc1ccc(S(=O)(=O)CCC(=O)OCC(=O)NCCc2ccc(S(N)(=O)=O)cc2)cc1
The fluorescence intensity of the first is lower: 4060 for the first, 5910 for the second.

Going from COC(=O)c1c(C)[nH]c(C(=O)NCCc2ccc(S(N)(=O)=O)cc2)c1C to COc1ccc(NS(=O)(=O)c2cccc(C(=O)NCCc3ccc(S(N)(=O)=O)cc3)c2)cc1, the fluorescence intensity rises from 3790 to 8740.

First: Cc1cccc(NS(=O)(=O)c2cccc(C(=O)NNC(=O)c3ccccc3O)c2)c1
Second: Cc1ccccc1C(=O)NNC(=O)CN1C(=O)c2ccccc2C1=O
The fluorescence intensity of the first is higher: 3510 for the first, 2780 for the second.

Compared with COc1cccc(C(NC(C)=O)c2nc(-c3ccccc3OC)cs2)c1 (configuration not stated), COc1cccc(-c2cnc3c(NC(C)=O)cc(-c4cccc(NC(C)=O)c4)cn23)c1 is lower in fluorescence intensity: 3680 for the first, 3610 for the second.

First: CC(C)(C)CC(=O)Nc1nc(C(N)Cc2ccc(C(F)(F)F)cc2)cs1 (configuration not stated)
Second: CCc1oc(-c2ccc(OC)cc2)c(C(=O)OCCCCCO)c1C(C)OCCO (configuration not stated)
The fluorescence intensity of the first is lower: 2950 for the first, 5030 for the second.

Compared with O=C(NC1CCCC1)C(c1ccco1)N(C(=O)c1csnn1)c1ccccc1 (configuration not stated), N/C(=N\OC(=O)CC1CCCCC1)c1ccccc1 is lower in fluorescence intensity: 3410 for the first, 2550 for the second.

First: Cc1ccccc1-c1nc(NC(C)C)nc2cc(-c3ccccc3)sc12
Second: Cc1ccnc2nc(C(=O)Nc3nnc(-c4ccccc4)o3)nn12
The fluorescence intensity of the first is lower: 2960 for the first, 4840 for the second.

Going from CC(C)NC(=O)C1(C)CCCCCN1C(=O)c1ccc(-c2ccccc2)cc1 (configuration not stated) to COc1ccccc1C(=O)c1ccccc1C(=O)c1ccccc1, the fluorescence intensity rises from 3730 to 4030.

Going from Cc1cc(/C=N/NC(N)=O)c(C)n1C1CCCCC1 to O=S1(=O)CC(N2CCN(CCO)CC2)CN1C1CCCC1 (configuration not stated), the fluorescence intensity rises from 5160 to 5290.

Going from CCOC(=O)C1=CC[C@@H](c2ccncc2)N(S(=O)(=O)c2ccc(C)cc2)C1 to COc1ccc(-n2c(=O)[nH]c3cc(C(=O)NCCc4ccc(OC)c(OC)c4)ccc3c2=O)c(OC)c1, the fluorescence intensity falls from 6280 to 3790.

First: Cc1ccc(NCc2n[nH]c(=S)n2-c2ccccc2)cc1Cl
Second: CCn1c(CSCc2c(Cl)cccc2Cl)n[nH]c1=S
The fluorescence intensity of the first is lower: 4580 for the first, 5080 for the second.

Going from CN1C(=O)[C@H]2[C@@H](/C=C/c3ccccc3)N3C(=O)CN(Cc4ccc(-c5ccccc5)cc4)C(=O)[C@@]3(C)[C@H]2C1=O to O=C1NC[C@H](Cc2ccc(O)cc2)N(C[C@@H]2CCCN2C[C@H](Cc2ccccc2)N2C[C@H](Cc3ccccc3)N(CC3CCCCC3)C(=O)C2=O)C1=O, the fluorescence intensity rises from 3800 to 7010.

Going from CCOc1cc2[nH]c(=O)n(Cc3ccc(C(=O)NCCCN4CCCC4=O)cc3)c(=O)c2cc1OCC to CCOc1cc2[nH]c(=S)n(Cc3ccc(C(=O)N4CCN(C)CC4)cc3)c(=O)c2cc1OCC, the fluorescence intensity rises from 4740 to 5670.

Going from COc1ccc(Cn2c(=S)[nH]c3cc(C(=O)NCCCN4CCOCC4)ccc3c2=O)cc1 to CN(C)C(CNC(=O)c1ccc(OCc2cn3ccccc3n2)cc1)c1ccco1 (configuration not stated), the fluorescence intensity falls from 5500 to 4090.

Going from CN1CCN(c2ccc3c(c2)OC[C@H](Cc2ccccc2)NS3(=O)=O)CC1 to O=C1/C(=C/c2ccc3c(c2)OCO3)Oc2cc(OCC(=O)N3CC(O)C[C@H]3C(=O)O)ccc21 (some centres not stated), the fluorescence intensity rises from 5440 to 5670.

Compared with COc1ncnc2c1N=C1CC(C)(C)CC(N)=C1S2, COc1ccccc1OCC(=O)O/N=C(\N)c1ccccn1 is lower in fluorescence intensity: 10000 for the first, 6210 for the second.

First: CCOC(=O)N1CCN(C(=O)C[C@@H]2C[C@@]3(C(=O)OC)CCCCC=C3N(CCC3=CCCCC3)C2=O)CC1
Second: COC(=O)[C@]12CCCCC=C1N(CCC1=CCCCC1)C(=O)[C@H](CC(=O)NCC1CCCCC1)C2
The fluorescence intensity of the first is higher: 5780 for the first, 4280 for the second.

Compared with COC(=O)c1cc(C)sc1NC(=O)CC1Nc2ccccc2NC1=O (configuration not stated), CCCc1cc(=S)n2c([nH]c3ccccc32)c1C#N is lower in fluorescence intensity: 4220 for the first, 3240 for the second.

With O=C(CC1NCCNC1=O)Nc1ccc(Oc2ccccc2)cc1 (configuration not stated) the fluorescence intensity was 16900 (active).
For Cc1cccc(NC(=O)CSc2nnc(CCCCCNC(=O)OC(C)(C)C)o2)c1C, the fluorescence intensity was 20100 (active).
For Cn1nc(C(F)(F)F)c(C(=O)Nc2cccc(C(F)(F)F)c2)c1SCc1ccc(Cl)cc1, the fluorescence intensity was 18600 (active).
For CC(C)CCn1c(CN(C)Cc2ccccc2)nc2c1c(=O)n(C)c(=O)n2C, the fluorescence intensity was 21400 (active).
For COc1c(F)c(F)c(C(=O)O)c(Nc2ccccc2C)c1F, the fluorescence intensity was 21400 (active).
For CCOC(=O)c1c(C)c(C(=O)NCCc2ccc(S(N)(=O)=O)cc2)c(C)n1CC, the fluorescence intensity was 22600 (active).
In the case of COc1ccc(C(=O)NCCc2ccc(S(N)(=O)=O)cc2)cc1OC, the fluorescence intensity is reported as 17500 (active).
In the case of COc1ccc(OCC(=O)NCCc2ccc(S(N)(=O)=O)cc2)cc1, the fluorescence intensity is reported as 19600 (active).
In the case of S=c1[nH]nc(CSCc2ccc(Cl)cc2Cl)n1-c1ccccc1, the fluorescence intensity is reported as 22300 (active).
In the case of COCCn1c(=S)[nH]c2cc(C(=O)NCCc3ccc(OC)c(OC)c3)ccc2c1=O, the fluorescence intensity is reported as 22200 (active).
For CCOc1cc2[nH]c(=S)n(Cc3ccc(C(=O)NCCOC)cc3)c(=O)c2cc1OCC, the fluorescence intensity was 20100 (active).
With CCOC(=O)c1cc(C)sc1NC(=O)C1CCC1 the fluorescence intensity was 20200 (active).
In the case of C=CCN(CC=C)C(=O)CN1C(=O)c2ccccc2C1=O, the fluorescence intensity is reported as 16300 (active).
In the case of c1ccc(-c2ccnc3nc(-n4cccc4)nn23)cc1, the fluorescence intensity is reported as 16400 (active).
For CN(C)C(CNC(=O)CCCOc1ccccc1)c1ccco1 (configuration not stated), the fluorescence intensity was 22900 (active).
For N/C(=N\OC(=O)CCC1CCCCC1)c1ccccn1, the fluorescence intensity was 16300 (active).
In the case of COc1ccccc1C(=O)C(O)c1ccccc1OC (configuration not stated), the fluorescence intensity is reported as 20300 (active).
For CC(=O)Nc1ccccc1C(=O)C(=O)Nc1ccc(F)cc1, the fluorescence intensity was 19600 (active).
